In PubChem BioAssay AID1159580 (chemical genetic matrix, 2015):
Where “and” joins values, the source holds several entries; their conditions need not be identical. Equal entries are not always repeated. In all, about 5,500 compounds went through this assay and about 2,000 (36%) were called active. Not shown: some 18% with an inconclusive outcome. Cut-off read from the data, not from the text of the source: active = normalized growth mostly below about 0.91 (no sharp cut-off); inconclusive = no clear call, values can overlap the other calls; inactive = mostly above about 0.92. The list shows a part of the results.

Assay: chemical genetic growth profiling, strain panel (AID 1159580);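 note: tested at 20 µM; growth read once vehicle control cultures reached saturation at 30 °C; 1 = growth at the plate median or of vehicle wells; lower values mean less growth of the strain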
Settings: growth OD
[1] = S. cerevisiae deletion strains, locus YDL101C, strain DUN1, active compounds read low
[2] = S. cerevisiae deletion strains, locus YGR052W, strain FMP48, active compounds read low
[3] = S. cerevisiae deletion strains, locus YHR030C, strain SLT2, active compounds read low
[4] = S. cerevisiae deletion strains, locus YHR079C, strain IRE1, active compounds read low
[5] = S. cerevisiae deletion strains, locus YHR082C, strain KSP1, active compounds read low
[6] = S. cerevisiae deletion strains, locus YJL095W, strain BCK1, active compounds read low
[7] = S. cerevisiae deletion strains, locus YJR066W, strain TOR1, active compounds read low
[8] = S. cerevisiae deletion strains, locus YKL203C, strain TOR2, active compounds read low
[9] = S. cerevisiae deletion strains, locus YLR113W, strain HOG1, active compounds read low
[10] = S. cerevisiae deletion strains, locus YNL183C, strain NPR1, active compounds read low
[11] = S. cerevisiae deletion strains, locus YNL207W, strain RIO2, active compounds read low
[12] = S. cerevisiae deletion strains, locus YOR119C, strain RIO1, active compounds read low
[13] = S. cerevisiae deletion strains, locus YOR231W, strain MKK1, active compounds read low
[14] = S. cerevisiae deletion strains, locus YPL256C, strain CLN2, active compounds read low
[15] = S. cerevisiae deletion strains, locus YAL013W, strain DEP1, active compounds read low
[16] = S. cerevisiae deletion strains, locus YBR229C, strain ROT2, active compounds read low
[17] = S. cerevisiae deletion strains, locus YCL061C, strain MRC1, active compounds read low
[18] = S. cerevisiae deletion strains, locus YDR150W, strain NUM1, active compounds read low
[19] = S. cerevisiae deletion strains, locus YEL061C, strain CIN8, active compounds read low
[20] = S. cerevisiae deletion strains, locus YGR078C, strain PAC10, active compounds read low
[21] = S. cerevisiae deletion strains, locus YHR087W, strain rtc3, active compounds read low
[22] = S. cerevisiae deletion strains, locus YJR043C, strain POL32, active compounds read low
[23] = S. cerevisiae deletion strains, locus YJR075W, strain HOC1, active compounds read low
[24] = S. cerevisiae deletion strains, locus YLR039C, strain RIC1, active compounds read low
[25] = S. cerevisiae deletion strains, locus YLR058C, strain SHM2 (second series), active compounds read low
[26] = S. cerevisiae deletion strains, locus YLR085C, strain ARP6, active compounds read low
[27] = S. cerevisiae deletion strains, locus YLR262C, strain YPT6, active compounds read low
[28] = S. cerevisiae deletion strains, locus YML094W, strain GIM5, active compounds read low
[29] = S. cerevisiae deletion strains, locus YMR219W, strain ESC1, active compounds read low
[30] = S. cerevisiae deletion strains, locus YNL153C, strain GIM3, active compounds read low
[31] = S. cerevisiae deletion strains, locus YNL298W, strain CLA4 (second series), active compounds read low
[32] = S. cerevisiae deletion strains, locus YNL322C, strain KRE1, active compounds read low
[33] = S. cerevisiae deletion strains, locus YNR030W, strain Alg12, active compounds read low
[34] = S. cerevisiae deletion strains, locus YPL055C, strain LGE1, active compounds read low
[35] = S. cerevisiae deletion strains, locus YPL241C, strain CIN2, active compounds read low
[36] = S. cerevisiae deletion strains, locus YPR135W, strain CTF4, active compounds read low
[37] = S. cerevisiae deletion strains, locus YDL134C, strain PPH21, active compounds read low
[38] = S. cerevisiae deletion strains, locus YMR263W, strain SAP30, active compounds read low
[39] = S. cerevisiae strains, strain wild type, active compounds read low

Measured: normalized growth

O=S(=O)(Nc1ccc(Oc2ccc(OC(F)(F)F)cc2)cc1)c1cccc(Cl)c1
active: [3] 0.562 | [9] 0.695 | [14] 0.75
inactive: S. cerevisiae deletion strains, locus YAR019C, strain CDC15, active compounds read low 0.982 | S. cerevisiae deletion strains, locus YBL105C, strain PKC1, active compounds read low 0.973 | S. cerevisiae deletion strains, locus YBR135W, strain CKS1, active compounds read low 0.978 | S. cerevisiae deletion strains, locus YBR136W, strain MEC1, active compounds read low 0.982 | S. cerevisiae deletion strains, locus YBR160W, strain CDC28, active compounds read low 0.981 | S. cerevisiae deletion strains, locus YDL017W, strain CDC7, active compounds read low 0.982 | S. cerevisiae deletion strains, locus YDL028C, strain MPS1, active compounds read low 0.982 | [1] 0.991 | S. cerevisiae deletion strains, locus YDL108W, strain KIN28, active compounds read low 0.976 | S. cerevisiae deletion strains, locus YDL132W, strain cdc53, active compounds read low 0.988 | S. cerevisiae deletion strains, locus YDL214C, strain PRR2, active compounds read low 0.932 | S. cerevisiae deletion strains, locus YDR052C, strain DBF4, active compounds read low 0.98 | S. cerevisiae deletion strains, locus YDR054C, strain cdc34, active compounds read low 0.988 | S. cerevisiae deletion strains, locus YDR226W, strain ADK1, active compounds read low 0.984 | S. cerevisiae deletion strains, locus YDR477W, strain SNF1, active compounds read low 0.964 | S. cerevisiae deletion strains, locus YER123W, strain YCK3, active compounds read low 0.933 | S. cerevisiae deletion strains, locus YER133W, strain GLC7, active compounds read low 0.933 | S. cerevisiae deletion strains, locus YFL009W, strain cdc4, active compounds read low 0.979 | S. cerevisiae deletion strains, locus YFL029C, strain CAK1, active compounds read low 0.985 | S. cerevisiae deletion strains, locus YFR003C, strain YPI1, active compounds read low 0.977 | S. cerevisiae deletion strains, locus YFR019W, strain FAB1, active compounds read low 0.891 | S. cerevisiae deletion strains, locus YFR028C, strain CDC14, active compounds read low 0.985 | S. cerevisiae deletion strains, locus YGR040W, strain KSS1, active compounds read low 0.949 | [2] 0.958 | S. cerevisiae deletion strains, locus YGR092W, strain DBF2, active compounds read low 0.937 | [4] 0.837 | [5] 0.978 | S. cerevisiae deletion strains, locus YHR205W, strain SCH9, active compounds read low 0.955 | S. cerevisiae deletion strains, locus YIL147C, strain SLN1, active compounds read low 0.982 | [6] 0.948 | S. cerevisiae deletion strains, locus YJL128C, strain PBS2, active compounds read low 0.936 | S. cerevisiae deletion strains, locus YJL157C, strain FAR1, active compounds read low 0.946 | S. cerevisiae deletion strains, locus YJR016C, strain ILV3, active compounds read low 0.991 | S. cerevisiae deletion strains, locus YJR066W, strain TOR1 (second series), active compounds read low 0.92 | [7] 0.975 | S. cerevisiae deletion strains, locus YKL048C, strain ELM1, active compounds read low 0.945 | S. cerevisiae deletion strains, locus YKL067W, strain YNK1, active compounds read low 0.934 | S. cerevisiae deletion strains, locus YKL101W, strain HSL1, active compounds read low 0.916 | S. cerevisiae deletion strains, locus YKL193C, strain SDS22, active compounds read low 0.984 | [8] 0.995 | S. cerevisiae deletion strains, locus YLR133W, strain CKI1, active compounds read low 0.941 | S. cerevisiae deletion strains, locus YLR403W, strain SFP1, active compounds read low 0.954 | S. cerevisiae deletion strains, locus YML070W, strain DAK1, active compounds read low 0.923 | S. cerevisiae deletion strains, locus YMR001C, strain CDC5, active compounds read low 0.984 | S. cerevisiae deletion strains, locus YMR205C, strain PFK2 (second series), active compounds read low 0.954 | S. cerevisiae deletion strains, locus YMR277W, strain FCP1, active compounds read low 0.983 | S. cerevisiae deletion strains, locus YNL006W, strain LST8, active compounds read low 0.98 | S. cerevisiae deletion strains, locus YNL020C, strain ARK1, active compounds read low 0.919 | S. cerevisiae deletion strains, locus YNL161W, strain CBK1, active compounds read low 0.977 | [10] 0.991 | [11] 0.989 | S. cerevisiae deletion strains, locus YNL222W, strain SSU72, active compounds read low 0.979 | S. cerevisiae deletion strains, locus YNL307C, strain MCK1 (second series), active compounds read low 0.897 | S. cerevisiae deletion strains, locus YOL078W, strain AVO1, active compounds read low 0.991 | S. cerevisiae deletion strains, locus YOL136C, strain PFK27, active compounds read low 0.92 | S. cerevisiae deletion strains, locus YOR061W, strain CKA2, active compounds read low 0.917 | [12] 1.03 | [13] 0.887 | S. cerevisiae deletion strains, locus YOR329C, strain SCD5, active compounds read low 0.974 | S. cerevisiae deletion strains, locus YPL031C, strain PHO85, active compounds read low 0.95 | S. cerevisiae deletion strains, locus YPL153C, strain RAD53, active compounds read low 0.982 | S. cerevisiae deletion strains, locus YPL204W, strain HRR25, active compounds read low 0.941 | S. cerevisiae deletion strains, locus YPL209C, strain IPL1, active compounds read low 0.977 | S. cerevisiae deletion strains, locus YPR025C, strain CCL1, active compounds read low 0.977 | S. cerevisiae deletion strains, locus YPR106W, strain ISR1, active compounds read low 0.988 | S. cerevisiae deletion strains, locus YPR111W, strain DBF20, active compounds read low 0.969 | S. cerevisiae deletion strains, strain NNK1, active compounds read low 0.989 | S. cerevisiae deletion strains, strain TSCII, active compounds read low 0.983

O=S(=O)(Nc1ccc(Oc2ccc(Cl)cc2)cc1)c1ccccc1
inactive: [1] 0.911 | [23] 0.899 | [25] 0.998 | [32] 1.04
active: [15] 0.219 | [16] 0.923 | [17] 0.851 | [18] 0.518 | [19] 0.51 | [2] 0.122 | [20] 0.901 | [3] 0.114 and 0.113 | [4] 0.199 | [5] 0.137 | [21] 0.866 | [6] 0.108 | [22] 0.843 | [7] 0.206 | [8] 0.274 | [24] 0.293 | [26] 0.247 | [9] 0.166 | [27] 0.117 | [28] 0.483 | [29] 0.925 | [30] 0.879 | [10] 0.154 | [11] 0.248 | [31] 0.321 | [33] 0.191 | [12] 0.226 | [13] 0.159 | [34] 0.106 | [35] 0.341 | [14] 0.239 | [36] 0.309

Cc1ccc(S(=O)(=O)Nc2ccc(C)c([N+](=O)[O-])c2)cc1
inactive: [15] 0.995 | [16] 0.988 | [1] 0.95 | [37] 0.994 | [18] 0.958 | [19] 1.03 | [20] 0.986 | S. cerevisiae deletion strains, locus YGR229C, strain SMI1, active compounds read low 1 | [3] 0.989 | [21] 1.02 | S. cerevisiae deletion strains, locus YJL187C, strain SWE1, active compounds read low 1.01 | [22] 0.976 | [23] 0.971 | S. cerevisiae deletion strains, locus YKL190W, strain CNB1, active compounds read low 0.988 | [24] 1.02 | [25] 1 | [26] 0.991 | [27] 1.01 | [28] 1.01 | [29] 0.993 | [38] 0.999 | [30] 0.979 | [31] 0.963 | [32] 0.983 | [33] 0.961 | S. cerevisiae deletion strains, locus YOL006C, strain TOP1, active compounds read low 1.02 | [34] 1.01 | [35] 0.952 | [36] 0.898 | [39] 0.981

Cn1nccc1NS(=O)(=O)c1cccc(Cl)c1
inactive: [15] 1.01 | [16] 1.01 | [17] 1.02 | [1] 1 | [37] 0.969 | [18] 1.04 | [19] 1.01 | [20] 1.02 | [3] 1.07 | [21] 1.01 | [22] 1.03 | [23] 1.02 | [24] 0.98 | [25] 1.04 | [26] 0.984 | [27] 1.07 | [28] 0.972 | [29] 0.998 | [38] 1.03 | S. cerevisiae deletion strains, locus YMR307W, strain GAS1, active compounds read low 0.957 | [30] 1.01 | [31] 1.03 | [32] 1 | [33] 0.995 | [34] 1 | [35] 0.975 | [36] 1.08 | [39] 1.01
